This note sets out measurements from PubChem BioAssay AID602393 (Broad Institute, 2012).

The campaign covered roughly 350,000 compounds. About 7,000 (2%) were called active. Only a selection was taken, and actives are over-represented in it overall. A number with no mark means an inactive call. No stated cut-off is given here; in the data, active means activation above about 40%; inconclusive means no clear call, values can overlap the other calls; inactive means below that.

The assay can be described thus: raisers of Bmi1 knock-in reporter signal – mouse ES cells, Bmi1 luciferase knock-in, single point, esBAF inhibitor project, primary screen (AID 602393).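 Further: 0% = median of the plate's neutral control wells and 100% = double that signal; a rise in the Bmi1 reporter signal indicates esBAF inhibition.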 Particulars: 24 h, at 12.5 µM, stronger effect = higher value, 100% = twice the neutral-well signal.
As for `CCOC(=O)C1(C)CCCN(C(=O)c2cccc(Cl)c2)C1` (centres undefined), the reporter increase is -1.3%. With `COc1ccc(NC(=O)N(C)C[C@@H]2OCCCC[C@H](C)Oc3ccc(NS(=O)(=O)c4c(C)noc4C)cc3C(=O)N([C@@H](C)CO)C[C@@H]2C)cc1` the figure was 10.5%. Turning to `C[C@@H]1CN([C@@H](C)CO)S(=O)(=O)c2ccc(C#Cc3ccccc3)cc2O[C@@H]1CN(C)C(=O)C1CC1`, the reporter increase was -5.48%. The result for `CCCNC(=O)C[C@@H]1C[C@@H]2c3cc(N(C)C)ccc3O[C@@H]2[C@H](CO)O1` reads 1.01%; that for `O=C(Cc1cccs1)Nc1ccc([N+](=O)[O-])cc1`, 1.47%. As to `C[C@@H]1CN([C@@H](C)CO)C(=O)Cc2cc(NC(=O)Nc3cccc4ccccc34)ccc2O[C@H]1CN(C)S(=O)(=O)c1ccc(Cl)cc1`, the reporter increase was -0.13%.

Consider `CC(=O)Nc1ccc(/C=N/NC(=O)c2cccs2)cc1`, for which the reporter increase is 48.3% (active). For the compound `CO[C@@H]1CN(C)C(=O)c2ccc(NS(=O)(=O)c3ccc(C)cc3)cc2OC[C@@H](C)N(Cc2nccs2)C[C@H]1C`, the reporter increase is -3.84%. Regarding `O=C(NC1CCCCC1)c1cc(C2CC2)on1`, the reporter increase is -10.1%. For `CCCNC(=O)Nc1ccc2c(c1)C(=O)N(C)C[C@@H](OC)[C@H](C)CN(C(=O)C1CCCCC1)[C@H](C)CO2`, the reporter increase was 5.09%. Take `COc1ccccc1-c1cnc2c(c1)C(=O)N([C@H](C)CO)C[C@H](C)[C@H](CN(C)C(=O)CN(C)C)O2`: the reporter increase is -4.34%.

With `COCC(=O)N(C)C[C@H]1Oc2ncc(-c3cccc(OC)c3)cc2C(=O)N([C@H](C)CO)C[C@H]1C`, the reporter increase was -0.645%.

As for `Cc1ccsc1/C=C1\SC(N2CCOCC2)=NC1=O`, the reporter increase was 57.3% (active). With `COCC#Cc1cnc2c(c1)C(=O)N([C@H](C)CO)C[C@@H](C)[C@@H](CN(C)C(=O)Nc1cccc(F)c1)O2`, the reporter increase is -0.578%. With `COc1cccc(C(=O)NNC(=O)c2cccc(F)c2)c1` the figure was 46.1% (active).

Turning to `Cc1cccc2nc(CNc3ccc(F)cc3)cn12`, the reporter increase was 56.3% (active). The result for `COc1ccccc1OCCCC(=O)Nc1ccc2c(c1)OCCO2` reads 4.46%; that for `CCn1c(SCC(=O)N(C)C2CCS(=O)(=O)C2)nnc1-c1cccs1` (centres undefined), -1.83%; that for `CSc1ccccc1OCc1cc(C(=O)N2C[C@H]3CC[C@H]2C3)no1`, 87.7% (active). For the compound `CC(=O)N[C@@H]1C=C[C@H](CC(=O)NCC2CCCCC2)O[C@H]1CO`, the reporter increase is 4.99%. Turning to `CN1CCN(C(=O)C[C@H]2C[C@H]3c4cc(NC(=O)Nc5ccccc5F)ccc4O[C@H]3[C@H](CO)O2)CC1`, the reporter increase is 2.41%.

In the case of `COc1ccc(S(=O)(=O)N(C)C)cc1NC(=O)CSc1ncccn1`, the reporter increase was -0.957%. The result for `Cc1ccc(S(=O)(=O)NCC[C@@H]2CC[C@@H](NC(=O)CCN3CCCCC3)[C@@H](CO)O2)cc1` reads -6.37%; that for `CC(C)c1nc2cc(C(=O)NC(C)c3cnn(C)c3)ccc2o1` (centres undefined), 3.1%. With `Cc1ccc(O)c(NC(=O)c2cc(-c3ccco3)on2)c1` the figure was 69.9% (active).

For `Cc1cc(/C=C2/SC(=O)N(CC(=O)N3CCCC3)C2=O)c(C)n1C`, the reporter increase was 0.583%. With `C[C@H]1CN([C@@H](C)CO)C(=O)c2cc(NC(=O)Cn3cnnn3)ccc2O[C@H]1CN(C)C(=O)NC1CCCCC1` the figure was -0.29%. With `COc1ccc(C(=O)Nc2ccc(C3(C#N)CCCC3)cc2)cc1OC` the figure was 44% (active); with `C[C@H](CO)N1C[C@H](C)[C@@H](CN(C)Cc2ccccn2)Oc2ncc(C3=CCCC3)cc2C1=O`, -4.21%; with `CCOc1ccc2[nH]c(=S)sc2c1`, 27.8%. `CCOc1ncccc1C(=O)OCC(=O)c1c[nH]c2ccccc12`: the reporter increase is 5.19%. Take `COc1ccccc1Nc1ncnc2c1oc1ccccc12`: the reporter increase is 75.2% (active).

Take `CCC(CC)c1nnc(NC(=O)C2CCN(C(=O)c3ccco3)CC2)s1`: the reporter increase was 3.96%. For the compound `C[C@@H]1CN([C@@H](C)CO)C(=O)c2cccc(NC(=O)Nc3ccc(C(F)(F)F)cc3)c2O[C@@H]1CN(C)S(=O)(=O)c1cccs1`, the reporter increase was 0.762%. Regarding `COc1ccc(NC(=O)Nc2ccc3c(c2)C(=O)N([C@H](C)CO)C[C@H](C)[C@@H](CN(C)C(=O)Nc2ccc(OC)cc2)OCCCC[C@H](C)O3)cc1`, the reporter increase was 3.33%. With `Cc1ccc(S(=O)(=O)N(C)C[C@@H]2Oc3c(NS(C)(=O)=O)cccc3C(=O)N([C@@H](C)CO)C[C@H]2C)cc1`, the reporter increase is -2.2%. Consider `COc1ccc2nc(N3CCN(C(=O)c4ccc([N+](=O)[O-])o4)CC3)sc2c1`, for which the reporter increase was -6.63%. Take `O=C(NCCCN1CCOCC1)c1cc(-c2ccccc2F)no1`: the reporter increase is 19.6%. `Cc1nn(-c2ccccc2)c(CC(C)(C)C(=O)O)c1C(=O)O`: the reporter increase is -1.54%. The result for `Cc1ccc(NC(=O)c2cc3ccccc3o2)cc1` reads 52.9% (active). With `CC(C)Sc1ncnc2c1cnn2-c1ccccc1` the figure was 19%. Take `O=C(Nc1cccnc1Cl)c1cc(-c2ccccc2O)on1`: the reporter increase is 65% (active). Take `CC(=O)N1[C@@H](CO)[C@@H]2c3ccccc3N(S(=O)(=O)c3ccccc3)C[C@@H]21`: the reporter increase was 0.543%. With `COCC#Cc1cnc2c(c1)C(=O)N([C@H](C)CO)C[C@H](C)[C@H](CN(C)Cc1ccc(-c3ccccc3)cc1)O2` the figure was -4.32%; with `CCOc1ccc(/C=C(/C#N)c2nnc(N3CCOCC3)n2-c2ccccc2)cc1OC`, 2.69%; with `CC(C)CNS(=O)(=O)c1ccc(C(=O)Nc2ccc3c(c2)OCO3)cc1`, -0.727%. As to `C[C@H](CO)N1C[C@H](C)[C@@H](CN(C)Cc2ccncc2)OCCCC[C@H](C)Oc2ccc(NS(=O)(=O)c3ccc(Cl)cc3)cc2C1=O`, the reporter increase is 0.433%.

Consider `COc1ccc(C2=NN(C(C)=O)C(c3ccccc3)C2)cc1` (centres undefined), for which the reporter increase is 53.9% (active). On to `Cc1noc(C)c1S(=O)(=O)Nc1ccc2c(c1)C(=O)N([C@H](C)CO)C[C@@H](C)[C@@H](CN(C)Cc1ccccc1)OCCCC[C@@H](C)O2`, for which the reporter increase is 3.09%. In the case of `Cc1ccc(OCC(=O)NCCCNC(=O)c2cccnc2)cc1C`, the reporter increase is -1.38%. With `COc1ccc(/C=C2/CCCc3ccccc3C2=O)cc1` the figure was 23.6%; with `CO[C@H]1CN(C)C(=O)c2ccc(NC(=O)c3cccc(Oc4ccccc4)c3)cc2OC[C@@H](C)NC[C@H]1C`, -1.39%; with `O=C(C[C@H]1C=C[C@H](NS(=O)(=O)c2ccc(F)cc2)[C@H](CO)O1)NCc1ccncn1`, 0.952%. With `COc1cccc(/C=C/C(=O)Nc2ccc3c(c2)OCCO3)c1` the figure was 52.9% (active).

Consider `COc1cccc(NC(=O)CC2C(=O)NCCN2C(=S)Nc2ccc(F)cc2)c1` (centres undefined), for which the reporter increase was 3.78%. Turning to `Fc1cccc(Cc2c(-c3ccc(Cl)cc3)nc3ccc(Cl)cn23)c1`, the reporter increase was 7.58%. As to `C[C@H]1CCCCO[C@@H](CN(C)Cc2ccncc2)[C@@H](C)CN([C@@H](C)CO)C(=O)c2cc(NC(=O)Nc3ccc(F)cc3)ccc2O1`, the reporter increase was -1.97%. Regarding `O=C(c1cc(COc2ccc(F)c(F)c2)on1)N1CCOCC1`, the reporter increase was 37.7%. As to `CCc1c(C)nc2cc(C)[nH]n2c1=O`, the reporter increase is -4.73%. As to `CN1CCN(C(=O)C[C@@H]2CC[C@@H]3[C@H](COC[C@H](O)CN3CC3CCOCC3)O2)CC1`, the reporter increase was 3.66%. In the case of `COc1ccc(S(=O)(=O)N(C)C[C@H]2Oc3ccc(NC(=O)Nc4ccccc4)cc3CC(=O)N([C@H](C)CO)C[C@@H]2C)cc1`, the reporter increase is -4.23%. Consider `Cc1noc(C)c1S(=O)(=O)Nc1ccc2c(c1)CC(=O)N([C@@H](C)CO)C[C@@H](C)[C@H](CN(C)S(=O)(=O)c1cccs1)O2`, for which the reporter increase was -4.75%. `O=C(OCc1ccccc1F)c1ccc2c(c1)OCCO2`: the reporter increase was 58.2% (active).

On to `Cc1noc(C)c1S(=O)(=O)N(C)C[C@@H]1OCCCC[C@H](C)Oc2ccc(NC(=O)Nc3ccc4c(c3)OCO4)cc2C(=O)N([C@H](C)CO)C[C@H]1C`, for which the reporter increase was 2%.

As for `COc1ccccc1Cc1nc(-c2ccc(C)cc2)no1`, the reporter increase is 46.3% (active).

Regarding `Cc1ccc(S(=O)(=O)N[C@@H]2CC[C@H](CCNC(=O)C3CCOCC3)O[C@@H]2CO)cc1`, the reporter increase was 3.97%. Regarding `O=C(COC(=O)c1ccc(F)cc1)Nc1ccc2c(c1)OCO2`, the reporter increase is 1.17%.

In the case of `Cc1cccc(C)c1NC(=O)COC(=O)c1c(C)nn(-c2ccccc2)c1C`, the reporter increase is -0.0425%.

Regarding `COCCNC(=O)c1ccc2nc(Cc3ccc(OC)c(OC)c3)oc2c1`, the reporter increase was 48.6% (active).

As to `Cc1ccn2c(-c3csc(Nc4ccc(C(=O)O)cc4)n3)c(C)nc2c1`, the reporter increase is 3.65%. Regarding `C[C@@H]1CN([C@@H](C)CO)C(=O)c2cc(-c3cccnc3)cnc2O[C@H]1CN(C)Cc1ccc(-c2ccccc2)cc1`, the reporter increase was -1.47%. In the case of `C[C@@H]1CN([C@H](C)CO)C(=O)Cc2cc(NS(=O)(=O)c3ccc(Cl)cc3)ccc2O[C@@H]1CN(C)C`, the reporter increase was -0.489%. For the compound `COc1ccc(-n2c(SC)nc(O)cc2=O)cc1`, the reporter increase was -1.49%. In the case of `Cc1cc(C(=O)NCCc2ccc(Cl)cc2)n(-c2ccccc2)n1`, the reporter increase is -4.28%. For the compound `CCn1c(Cc2ccccc2)nnc1SCc1nc2ccccc2c(=O)[nH]1`, the reporter increase was -5.17%.

On to `COc1ccccc1CSc1nc2ccccc2[nH]1`, for which the reporter increase was 69.6% (active). Turning to `C[C@H](CO)N1C[C@H](C)[C@@H](CN(C)Cc2ccncc2)Oc2ccc(NS(=O)(=O)c3ccc(Cl)cc3)cc2CC1=O`, the reporter increase is 4.09%. Take `O=C(COC(=O)c1cccc(Cl)c1Cl)NC1CCCCCC1`: the reporter increase was -2.51%.

As to `O=C(NCCc1ccccc1)c1cccc(NC(=O)c2ccccc2)c1`, the reporter increase is 42.6% (active). With `O=c1c2cc(Br)ccc2nc(-c2cccc(Cl)c2)n1O` the figure was -7.05%. The result for `C[C@H](CO)N1C[C@H](C)[C@@H](CN(C)C(=O)C2CCC2)Oc2cc(C3=CCCCC3)ccc2S1(=O)=O` reads 0.47%; that for `C[C@H](CO)N1C[C@H](C)[C@H](CN(C)C(=O)C2CCOCC2)Oc2ncc(-c3ccccc3F)cc2C1=O`, -0.932%; that for `Cc1cc(Cl)nc(NC(=O)Nc2cccc(Cl)c2)n1`, 74.9% (active). Regarding `C[C@@H]1CCCCO[C@H](CN(C)C(=O)NC2CCCCC2)[C@H](C)CN([C@H](C)CO)C(=O)c2cc(NC(=O)Nc3ccc(F)cc3)ccc2O1`, the reporter increase is 4.59%.
